# Laboratory results: PubChem BioAssay
# Calls of active or inactive are those of the source. Unless noted, no rule for the calls is given here.
# How the values were obtained:
# [1] = system: Wnt5a (protein binding on small-molecule microarray); assay: Wnt5a binders on small-molecule microarray, primary screen, biophysical, 635/667 nm fluorescence (AID 1142); settings: 635 nm fluorescence, higher = more signal;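 also: fluorescence read at 667 nm with signal to noise per printed feature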
# [2] = cell viability in Huh7 cells, primary screen, cytotoxicity control for HCV replication inhibitor project, CellTiter-Glo luminescence, basal, 48 h (AID 1143); settings: Huh7 HCV replicon, higher = more signal, called active from +8 up or from −8 down;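 also: Huh7 hepatoma cells carrying a hepatitis C replication reporter with no stimulus; test concentration not given here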
# [3] = P. aeruginosa biofilm formation inhibitors, primary screen, PAO1 strain, BacTiter-Glo luminescence, LB-PBS (AID 1144); settings: 12 h, higher = more signal
# [4] = CREB reporter modulators without forskolin, primary screen, cell-based, PC12, CRE-LacZ reporter, unstimulated (AID 1145); settings: no forskolin, luminescence, 4.5 h, higher = more signal, called active from +8 up or from −8 down
# [5] = CREB reporter modulators under forskolin, primary screen, cell-based, PC12, CRE-LacZ reporter, forskolin-stimulated (AID 1146); settings: luminescence, 4.5 h, higher = more signal, called active from +8 up or from −8 down;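 also: PC12 cells with 6xCRE LacZ reporter stimulated by forskolin 10 µM; beta-galactosidase reporter signal reflecting CREB driven transcription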
# [6] = molecular target: Streptavidin (Streptomyces avidinii) (UniProt P22629); assay: streptavidin binders on small-molecule microarray, primary screen, artefact control for SMM compound annotation, biophysical, 635/667 nm fluorescence (AID 1147); settings: streptavidin binding, higher = more signal;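 also: signal reflects streptavidin binding to arrayed compounds as a control protein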
# [7] = small-molecule binders of probe aInhba, primary screen, biochemical, small-molecule microarray, 635/667 nm fluorescence (AID 1148); settings: higher = more signal;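 also: score merges 667nm spot fluorescence with signal-to-noise for antibody binding to printed compounds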
# Torsin-1A (Homo sapiens) [8] = molecular target: Torsin-1A (Homo sapiens) (UniProt O14656); assay: torsin A binders from cell lysate, primary screen, small-molecule microarray, wild-type, 635/667 nm (AID 1149); settings: COS7 hTOR1A-WT lysate, 635 nm fluorescence, higher = more signal
# Torsin-1A (Homo sapiens) [9] = molecular target: Torsin-1A (Homo sapiens) (UniProt O14656); assay: small-molecule binders of mutant TOR1A in lysate, primary screen, cell lysate, small-molecule microarray, COS7 lysate, 635/667 nm fluorescence (AID 1150); settings: COS7 hTOR1A mutant lysate, 635 nm fluorescence, higher = more signal;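 also: score pools 667 nm emission and signal to noise measuring lysate protein binding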
# [10] = system: Sonic hedgehog protein (Shh); assay: small-molecule binders of Shh protein, primary screen, biochemical, small-molecule microarray, 635/667 nm fluorescence (AID 1151); settings: small-molecule microarray binding, 635 nm fluorescence; higher = more signal;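 also: Shh protein binding to compounds spotted on small-molecule microarray slides; score combines spot fluorescence intensity with signal-to-noise across triplicate slides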
# [11] = E. coli DRC41 culture turbidity changes, primary screen, E. coli filamentation inducer project, strain DRC41, OD650, 48 h (AID 1152);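 also: E. coli MC1000 strain DRC41 lacking acrAB efflux pump and sulA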; settings: E. coli DRC41 (acrAB sulA), higher = more signal, called active from +8 up or from −8 down
# [12] = small-molecule binders of probe aLefty1, primary screen, biochemical, small-molecule microarray, 635/667 nm fluorescence (AID 1153); settings: higher = more signal;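 also: score merges spot fluorescence with signal-to-noise ratio from the scanned slide images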
# [13] = PSAC antagonists in infected red cells, primary screen, cell-based, P. falciparum Indochina, OD700, 1 h (AID 1154); settings: P. falciparum Indochina infected RBC osmotic lysis, higher = more signal, called active from +8 up or from −8 down
# [14] = PSAC antagonists in infected red cells, primary screen, cell-based, P. falciparum Indochina, OD700, 2 h (AID 1155);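 also: lysis reports solute entry through the parasite surface anion channel PSAC; channel blockers reduce lysis of infected cells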; settings: P. falciparum Indochina infected erythrocytes, osmotic lysis OD700; higher = more signal, called active from +8 up or from −8 down
# [15] = osmotic lysis modulators in infected erythrocytes, primary screen, PSAC antagonist project, cell-based, P. falciparum Indochina, OD700, 3 h (AID 1156); settings: higher = more signal, called active from +8 up or from −8 down
# [16] = PSAC antagonists in infected red cells, primary screen, cell-based, P. falciparum Indochina, OD700, 18 h (AID 1157); settings: P. falciparum Indochina infected erythrocytes, osmotic lysis OD700, 18 h; higher = more signal, called active from +8 up or from −8 down
# [17] = modulators of S6 phosphorylation in cells, primary screen, cell-based, A549, cytoblot, luminescence, serum-stimulated (AID 1158); settings: A549 phospho-S6 cytoblot, 5 h, higher = more signal;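 also: serum-stimulated A549 lung adenocarcinoma cells; signal is phosphorylated S6 detected by cytoblot immunostaining with HRP secondary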
# [18] = molecular target: NADPH oxidase 2 (Homo sapiens) (UniProt P04839); assay: NOX2-dependent H2O2 signal modulators, primary screen, NOX inhibitor project, cell-based, HEK293-NOX2, PMA-stimulated, Amplex Red fluorescence (AID 1159); settings: 45 min, higher = more signal, called active from +8 up or from −8 down; also: test concentration not given here
# [19] = molecular target: NADPH oxidase 4 (Homo sapiens) (UniProt Q9NPH5); assay: NOX4-dependent H2O2 signal modulators, primary screen, NOX inhibitor project, cell-based, HEK293-NOX4, tetracycline-induced, Amplex Red fluorescence (AID 1160); settings: 45 min, higher = more signal, called active from +8 up or from −8 down
# [20] = molecular target: NADPH oxidase 5 (Homo sapiens) (UniProt Q96PH1); assay: NOX5-dependent H2O2 signal modulators, primary screen, NOX inhibitor project, cell-based, HEK293-NOX5, Amplex Red fluorescence (AID 1161); settings: HEK293-NOX5, ionomycin, 45 min, higher = more signal
# NADPH oxidase 5 (Homo sapiens), sequence (Q96PH1 whole entry, looked up): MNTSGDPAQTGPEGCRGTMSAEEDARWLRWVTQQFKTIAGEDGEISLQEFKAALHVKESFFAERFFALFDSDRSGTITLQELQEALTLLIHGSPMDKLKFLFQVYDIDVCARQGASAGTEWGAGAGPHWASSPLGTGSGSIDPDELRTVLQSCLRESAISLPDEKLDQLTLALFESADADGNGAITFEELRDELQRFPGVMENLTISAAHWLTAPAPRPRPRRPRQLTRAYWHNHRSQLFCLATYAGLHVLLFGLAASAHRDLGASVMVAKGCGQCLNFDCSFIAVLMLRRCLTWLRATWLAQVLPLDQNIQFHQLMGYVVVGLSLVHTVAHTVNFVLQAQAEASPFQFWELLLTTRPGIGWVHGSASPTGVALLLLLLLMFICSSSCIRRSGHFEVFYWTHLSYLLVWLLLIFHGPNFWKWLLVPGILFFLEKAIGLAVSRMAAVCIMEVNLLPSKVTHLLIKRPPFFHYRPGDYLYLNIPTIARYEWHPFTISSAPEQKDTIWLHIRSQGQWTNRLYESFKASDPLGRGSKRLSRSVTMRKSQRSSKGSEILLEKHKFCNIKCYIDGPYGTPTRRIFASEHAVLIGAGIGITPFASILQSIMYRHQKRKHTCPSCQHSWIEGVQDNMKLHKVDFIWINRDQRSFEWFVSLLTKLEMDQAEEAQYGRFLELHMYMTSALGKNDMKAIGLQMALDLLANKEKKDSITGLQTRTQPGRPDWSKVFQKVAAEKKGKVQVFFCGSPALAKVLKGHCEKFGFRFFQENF
# Streptavidin (Streptomyces avidinii), sequence (P22629 whole entry, looked up): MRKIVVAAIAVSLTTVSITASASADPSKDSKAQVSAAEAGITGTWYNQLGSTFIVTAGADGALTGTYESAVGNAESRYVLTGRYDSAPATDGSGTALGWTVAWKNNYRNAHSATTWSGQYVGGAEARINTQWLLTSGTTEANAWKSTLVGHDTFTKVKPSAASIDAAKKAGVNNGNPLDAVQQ
# NADPH oxidase 4 (Homo sapiens), sequence (Q9NPH5 whole entry, looked up): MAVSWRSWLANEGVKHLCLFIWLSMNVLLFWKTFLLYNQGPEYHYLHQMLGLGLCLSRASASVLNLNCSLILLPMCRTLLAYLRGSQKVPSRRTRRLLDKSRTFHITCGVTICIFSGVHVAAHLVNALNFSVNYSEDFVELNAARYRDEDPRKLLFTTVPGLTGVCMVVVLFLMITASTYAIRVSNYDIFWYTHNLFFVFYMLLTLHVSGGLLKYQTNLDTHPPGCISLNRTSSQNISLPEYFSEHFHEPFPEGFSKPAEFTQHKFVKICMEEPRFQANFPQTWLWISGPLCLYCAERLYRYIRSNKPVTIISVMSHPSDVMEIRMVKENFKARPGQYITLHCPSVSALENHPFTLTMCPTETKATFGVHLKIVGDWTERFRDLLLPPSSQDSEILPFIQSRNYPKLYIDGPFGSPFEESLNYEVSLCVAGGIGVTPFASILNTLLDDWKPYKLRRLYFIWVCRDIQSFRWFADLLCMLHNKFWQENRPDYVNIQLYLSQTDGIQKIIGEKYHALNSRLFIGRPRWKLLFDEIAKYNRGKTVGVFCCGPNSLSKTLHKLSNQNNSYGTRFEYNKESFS
# Torsin-1A (Homo sapiens), sequence (O14656 whole entry, looked up): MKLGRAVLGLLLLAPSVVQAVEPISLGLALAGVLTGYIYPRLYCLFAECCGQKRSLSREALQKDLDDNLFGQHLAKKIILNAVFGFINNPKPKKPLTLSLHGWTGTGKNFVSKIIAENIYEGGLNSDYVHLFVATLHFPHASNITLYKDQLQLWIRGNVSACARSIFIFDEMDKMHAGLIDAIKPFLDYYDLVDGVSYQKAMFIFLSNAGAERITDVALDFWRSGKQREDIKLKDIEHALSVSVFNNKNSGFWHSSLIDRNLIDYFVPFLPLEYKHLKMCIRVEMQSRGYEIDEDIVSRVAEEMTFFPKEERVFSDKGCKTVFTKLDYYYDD
# NADPH oxidase 2 (Homo sapiens), sequence (P04839 whole entry, looked up): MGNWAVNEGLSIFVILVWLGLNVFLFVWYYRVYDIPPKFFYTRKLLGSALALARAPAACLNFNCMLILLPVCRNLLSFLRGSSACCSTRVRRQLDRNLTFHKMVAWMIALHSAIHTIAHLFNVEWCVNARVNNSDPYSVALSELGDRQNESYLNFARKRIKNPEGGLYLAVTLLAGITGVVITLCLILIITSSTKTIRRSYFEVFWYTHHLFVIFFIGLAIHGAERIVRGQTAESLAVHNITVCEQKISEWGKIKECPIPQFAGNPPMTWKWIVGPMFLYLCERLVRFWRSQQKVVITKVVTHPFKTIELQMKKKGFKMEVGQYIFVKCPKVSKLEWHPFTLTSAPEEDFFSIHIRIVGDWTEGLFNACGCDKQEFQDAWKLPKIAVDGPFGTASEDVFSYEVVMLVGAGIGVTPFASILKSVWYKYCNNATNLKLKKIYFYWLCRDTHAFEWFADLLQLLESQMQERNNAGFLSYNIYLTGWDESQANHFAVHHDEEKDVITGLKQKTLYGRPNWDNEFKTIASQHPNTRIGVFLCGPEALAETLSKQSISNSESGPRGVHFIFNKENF
SMILES,composite z-score [1],z-score [2],z-score [3],z-score [4],z-score [5],composite z-score [6],composite z-score [7],composite z-score (Torsin-1A (Homo sapiens) [8]),composite z-score (Torsin-1A (Homo sapiens) [9]),composite z-score [10],z-score [11],composite z-score [12],z-score [13],z-score [14],z-score [15],z-score [16],z-score [17],z-score [18],z-score [19],z-score [20]
C=C[C@@H](O)[C@H]1CC(c2ccccc2)=NO1,-0.184,0.0011 (inactive),0.15 (inactive),1.03 (inactive),0.167 (inactive),0.174,-0.183,0.154,0.334,-0.18,1.07 (inactive),0.0557,16 (active),1.82 (inactive),-0.112 (inactive),0.477 (inactive),-0.194,-0.671 (inactive),-0.0807 (inactive),0.344
COc1ccc([Si](C)(C)[C@@H]2[C@@H](CCO)O[C@]3(C(=O)N(Cc4ccccc4)c4ccc(N5CCCCC5=O)cc43)[C@H]2C)cc1,0.271,-8.08 (active),-0.119 (inactive),8.84 (active),-0.94 (inactive),0.583,0.0446,-0.121,0.198,1.44,2.13 (inactive),0.0984,3.59 (inactive),1.19 (inactive),-0.121 (inactive),0.231 (inactive),0.863,-0.421 (inactive),-0.278 (inactive),1.37
CO[C@H]1O[C@H](CO)[C@@H](OC(=O)c2ccc(Br)cc2)[C@@H]2OC(=O)[C@H](Cc3cccc(Br)c3)C/C=C/C[C@@H](Cc3cccc(Br)c3)C(=O)O[C@@H]12,0.422,-1.62 (inactive),-0.0682 (inactive),0.212 (inactive),0.122 (inactive),0.578,-0.0695,-0.103,0.442,0.707,-0.681 (inactive),0.415,1.56 (inactive),0.624 (inactive),-0.778 (inactive),0.484 (inactive),-0.0043,-0.129 (inactive),0.211 (inactive),0.875
COCCOC(=O)N1C(=O)[C@@]2(c3cc(C#CCNC(N)=O)ccc31)[C@H](c1ccc(OCCO)cc1)N1[C@H](c3ccccc3)[C@H](c3ccccc3)OC(=O)[C@H]1[C@@H]2C(=O)N1CCN(c2ncccn2)CC1,0.333,0.0075 (inactive),0.443 (inactive),0.212 (inactive),0.675 (inactive),0.651,-0.024,0.833,0.581,0.983,-0.283 (inactive),0.209,4.15 (inactive),1.81 (inactive),0.428 (inactive),1.05 (inactive),0.537,2.29 (inactive),0.937 (inactive),0.877
CCCCC(O)C1C=CC2C(=O)N(Cc3ccccc3)C(=O)C2N1n1cnnc1 (stereo not given),0.0687,-4.01 (inactive),-0.372 (inactive),0.519 (inactive),-0.422 (inactive),0.416,-0.0477,0.0569,-0.459,0.22,-1.18 (inactive),0.574,0.706 (inactive),-1.16 (inactive),0.662 (inactive),-1.85 (inactive),1.99,-3.33 (inactive),-2.04 (inactive),-3.3
CC(=O)NCCCC[C@@H]1NC(=O)[C@H]2C[C@@H](C(=O)NCCCCCN)[C@@H](c3cccc(OCCO)c3)N2C1=O,0.292,-0.532 (inactive),0.00194 (inactive),-0.675 (inactive),-1.44 (inactive),0.688,-0.102,0.455,0.0709,-0.0725,2.39 (inactive),0.262,1.15 (inactive),-1.08 (inactive),1.9 (inactive),-1.98 (inactive),1.36,0.0821 (inactive),0.793 (inactive),0.875
COC(=O)[C@H]1N=C(c2ccc(OCCCO)cc2)O[C@H]1c1ccccc1CN=[N+]=[N-],-0.0973,-1.45 (inactive),0.446 (inactive),-0.23 (inactive),-0.785 (inactive),-0.129,0.11,-1.66,-0.8,0.166,0.495 (inactive),0.938,24 (active),7.57 (inactive),1.35 (inactive),1.11 (inactive),-0.221,-0.102 (inactive),1.43 (inactive),0.352
CCOC(=O)C[C@H]1[C@H](OC(=O)Cc2ccc3c(c2)OCO3)[C@@H](NC(=O)c2ccccc2)c2cc(OCCCO)ccc2N1C(=O)c1ccc2ccccc2n1,-0.112,-0.629 (inactive),0.581 (inactive),11 (active),-0.981 (inactive),0.965,-0.0418,0.0426,1.19,0.844,2.15 (inactive),0.031,6.69 (inactive),-0.0918 (inactive),-1.04 (inactive),-1.23 (inactive),0.873,-0.357 (inactive),1.16 (inactive),0.27
